In the library only some 4.7% were active in any assay of this set; here they are far more common.
TIM10 inh – growth inhibitors of isogenic TIM10 control yeast, primary screen, counter-screen for tim10-1 yeast inhibitor project, luminescence, uHTS. S. cerevisiae TIM10 strain growth, BacTiter-Glo luminescence, 24 h. inhibition, % at 10 µM. 330,000 compounds, 1.4% hits;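 active = inhibition of 40% or more at the single tested concentration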;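 also: wild-type TIM10 isogenic control strain grown at permissive 25 °C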
Calb FLC – C. albicans growth inhibition with fluconazole, primary screen, CaCi-2 strain, Alamar Blue fluorescence; C. albicans CaCi-2 (fluconazole-resistant clinical isolate) + fluconazole, 48 h; growth inhibition, % (test concentration not listed); AID 1979, 2009; 300,000 compounds, 0.57% hits;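 active = growth inhibition above about 58% in most replicates, limit read from the data, passing the limit was not always enough; inconclusive = exactly half the replicates above a set limit; inactive = most replicates below a set limit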;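 also: all wells also contain fluconazole at 8 µg/ml as a sub-toxic cotreatment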
tim10-1 inh – growth inhibitors of tim10-1 mutant yeast, primary screen, luminescence, uHTS. 330,000 compounds, 2.2% hits. S. cerevisiae tim10-1 ts strain growth, BacTiter-Glo, 24 h. inhibition, % at 20 µM;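 active = inhibition of at least 40%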;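 also: mutant grown at 25 °C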
PfHsp90 set2 – growth inhibition of PfHsp90-expressing yeast, primary screen, antimalarial PfHsp90 inhibitor project, S. cerevisiae, BacTiter-Glo luminescence, single point, set 2. BacTiter-Glo ATP, 48 h; yeast lacking PDR1 and PDR3 efflux regulators. inhibition, % at 9.4 µM. 310,000 compounds, 0.32% hits. AID 504621, 2011;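 active = every replicate shows inhibition above about 80%, whatever the replicate mean, limit read from the data; inconclusive = mean inhibition reaches the set limit but some replicate falls short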
tim23-1 inh – growth inhibitors of tim23-1 mutant yeast, primary screen, luminescence, uHTS | S. cerevisiae tim23-1 growth, BacTiter-Glo luminescence, 24 h | 330,000 compounds, 1.3% hits | AID 463212, 2010 | inhibition, % at 20 µM;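 active = growth inhibition of the mutant yeast at or above 50%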;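 also: temperature-sensitive mutant grown at 25 °C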
SKKanGAS inh – S. pyogenes SKKanGAS growth inhibitors in kanamycin, primary screen, streptokinase expression inhibitor project, SKKanGAS strain, BacTiter-Glo luminescence; 6 h; inhibition, % at 7.5 µM; 300,000 compounds, 1.3% hits; AID 1662, 2009;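 active = mean replicate score, as percent of positive control median, at least 50; inconclusive = mean below 50 but one replicate at or above 50; inactive = mean and every replicate below 50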;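 also: strain carries kanamycin resistance gene driven by streptokinase promoter and grows in 40 µg/ml kanamycin; loss of luminescence reflects streptokinase promoter inhibition or plain growth inhibition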
TIM10 conf – growth inhibitors of wild-type TIM10 yeast, confirmation, counter-screen for tim10-1 synthetic lethality project, single concentration, luminescence, S. cerevisiae. shares compounds with TIM10 inh. S. cerevisiae tim10 strain growth, BacTiter-Glo luminescence, 24 h. inhibition, % at 10 µM. 4,600 compounds, 63% hits;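 active = inhibition of yeast growth at or above a set limit in either of two replicates at 10 µM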; also: this counterscreen used the strain with wild-type TIM10
A number is an active result.

CC1=CC(C)(C)NC(=S)N1c1cc(C)cc(C)c1 was read as TIM10 inh 45.2, Calb FLC inactive, tim10-1 inh inactive, PfHsp90 set2 inactive, tim23-1 inh inactive, SKKanGAS inh inactive and TIM10 conf inactive.
For Cc1ccc(S(=O)(=O)Cc2cc(F)c([N+](=O)[O-])cc2[N+](=O)[O-])cc1 the results were TIM10 inh 89.0, Calb FLC inactive, tim10-1 inh inactive, PfHsp90 set2 inactive, tim23-1 inh inactive, SKKanGAS inh inactive and TIM10 conf 68.4.
`O=[N+]([O-])c1ccc(/C=N/Nc2nc(N3CCCCC3)nc(N3CCCCC3)n2)cc1` gave TIM10 inh inactive, Calb FLC inactive, tim10-1 inh inactive, PfHsp90 set2 inactive, tim23-1 inh inactive and SKKanGAS inh inactive.
Screening CC(C)(C)c1nc(NC(=O)Nc2ccccc2)sc1Br returned TIM10 inh 49.0, Calb FLC inactive, tim10-1 inh inactive, PfHsp90 set2 inactive, tim23-1 inh inactive, SKKanGAS inh 67.8 and TIM10 conf 48.7.
Cc1ccc(Sc2cnn(-c3ccccc3)c(=O)c2Cl)cc1 was read as TIM10 inh 51.7, Calb FLC inactive, tim10-1 inh inactive, PfHsp90 set2 inactive, tim23-1 inh inactive, SKKanGAS inh inactive and TIM10 conf 45.9.
O=C(Nc1ccccc1)ON=C1CCCC1 was read as TIM10 inh inactive, Calb FLC inactive, tim10-1 inh inactive, PfHsp90 set2 inactive, tim23-1 inh inactive and SKKanGAS inh inactive.
`O=C(NC(=S)Nc1ccc(S(=O)(=O)NC2CCCCC2)cc1)c1cccs1` gave TIM10 inh 41, Calb FLC inactive, tim10-1 inh inactive, PfHsp90 set2 inactive, tim23-1 inh inactive, SKKanGAS inh inactive and TIM10 conf 38.
Cc1ccc2cc(CN(c3ccccc3)S(=O)(=O)c3ccccc3)c(=O)[nH]c2c1 was read as TIM10 inh inactive, Calb FLC inactive, tim10-1 inh inactive, PfHsp90 set2 inactive, tim23-1 inh inactive and SKKanGAS inh inactive.
Screening CC1(C)c2[nH]c3ccccc3c2C[C@@H]2C(=O)N(Cc3ccccc3F)C(=O)N21 returned TIM10 inh 40.6, Calb FLC inactive, tim10-1 inh inactive, PfHsp90 set2 inactive, tim23-1 inh inactive, SKKanGAS inh inactive and TIM10 conf inactive.
`COc1ccc(C(=O)Oc2cc3c4c(c2)C(C)=CC(C)(C)N4C(=O)C3=O)cc1OC` gave TIM10 inh 46.3, Calb FLC inactive, tim10-1 inh inactive, PfHsp90 set2 inactive, tim23-1 inh inactive, SKKanGAS inh inactive and TIM10 conf 48.2.
For CCCOc1cccc(C(=O)NC(=S)Nc2cccc(C(F)(F)F)c2)c1 the results were TIM10 inh 41.1, Calb FLC inactive, tim10-1 inh inactive, PfHsp90 set2 inactive, tim23-1 inh inactive, SKKanGAS inh inactive and TIM10 conf inactive.
Screening CN(C)CCCNC(=O)C[C@H]1C[C@H](C(=O)N2CCOCC2)[C@@]2(C)c3[nH]c4cc(-c5ccco5)ccc4c3CCN2C1=O returned TIM10 inh inactive, tim10-1 inh inactive, PfHsp90 set2 inactive and tim23-1 inh inactive.
CC(C)c1ccc(-c2csc3nc[nH]c(=O)c23)cc1 was read as TIM10 inh inactive, Calb FLC inactive, tim10-1 inh inactive, PfHsp90 set2 inactive, tim23-1 inh inactive and SKKanGAS inh inactive.
Screening COc1ccc(-c2cn[nH]c2-c2ccc(OCc3ccc(F)cc3)cc2O)cc1OC returned TIM10 inh 40.1, Calb FLC inactive, tim10-1 inh inactive, PfHsp90 set2 inactive, tim23-1 inh inactive, SKKanGAS inh inactive and TIM10 conf 33.5.
For O=C(COc1ccccc1)Nc1cccc(-c2nn[nH]n2)c1 the results were TIM10 inh inactive, Calb FLC inactive, tim10-1 inh inactive, PfHsp90 set2 inactive, tim23-1 inh inactive and SKKanGAS inh inactive.

Bioassay records (PubChem BioAssay)
